D3 ag – qHTS of D3 Dopamine Receptor Agonist: qHTS; D(3) dopamine receptor (Homo sapiens), P35462; D3R DiscoveRx beta-arrestin cells, luminescence, 90 min; max activation, %; actives 0.58% (n = 410,000); in the data active = max activation above about 30%
Target sequence (P35462 whole entry, looked up): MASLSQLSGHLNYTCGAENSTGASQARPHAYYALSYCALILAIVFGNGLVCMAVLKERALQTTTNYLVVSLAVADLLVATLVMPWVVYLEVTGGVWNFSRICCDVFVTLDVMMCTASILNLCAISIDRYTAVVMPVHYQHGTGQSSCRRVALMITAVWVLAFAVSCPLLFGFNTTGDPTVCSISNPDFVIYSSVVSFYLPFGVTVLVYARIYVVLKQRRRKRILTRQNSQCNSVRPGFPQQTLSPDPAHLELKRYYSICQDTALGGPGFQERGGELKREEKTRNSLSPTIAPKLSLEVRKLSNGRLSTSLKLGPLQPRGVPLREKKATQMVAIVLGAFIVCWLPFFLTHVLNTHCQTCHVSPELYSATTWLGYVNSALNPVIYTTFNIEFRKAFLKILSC
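Agonist mode: compounds and dopamine controls were applied to plated cells for 90 min at 37 degrees C after an overnight attachment at 1500 cells/well. Luminescent read-out followed 30 - 60 minutes at room temperature with DiscoveRx detection reagent.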
D3 antag – qHTS of D3 Dopamine Receptor Antagonist: qHTS. D(3) dopamine receptor (Homo sapiens), P35462. D3R cells, DiscoveRx beta-arrestin luminescence, antagonist mode; stronger effect = lower value. max response, negative = inhibition, %. actives 2.5% (n = 360,000); in the data active = max response below about -50%; inconclusive = no clear call, values can overlap the other calls
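Cells expressing the human receptor were seeded at 1500 cells/well, incubated overnight at 37 degrees C in 5% CO2, then exposed to library compounds with dopamine controls for 90 minutes at 37 degrees C before luminescent detection.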
Giardia killer – Small Molecules that selectively kill Giardia lamblia: qHTS; AID 540267, 2011; actives 0.15% (n = 340,000); Giardia lamblia trophozoite viability; activity change, % at 7.66 µM, hits read low; in the data active = activity change below about -80%; inconclusive = between about -30% and that limit;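 note: parasites exposed to compound for two days anaerobically before the ATP read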
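Trophozoite viability was measured as ATP-dependent luminescence, read 15-30 min after reagent addition. Before that, parasites at 100 cells/well were exposed to compounds for 48 h, anaerobically, at 37 deg C.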
B2AR arrestin – qHTS assay of beta-arrestin-biased ligands of beta2-adrenergic receptor | beta-arrestin recruitment to beta2AR, cell-based reporter | actives 0.02% (n = 330,000) | AID 492947, 2010 | Beta-2 adrenergic receptor (Homo sapiens), P07550 | Potency, µM (titrated, usually from 46.1 µM), most hits filed as activators; active = well fitted activation curve with a large enough effect; inconclusive = small, poorly fitted or top-dose-only effect; note: nearly all actives have a fitted effect of over 65% in size
Of the large screens only hits and unclear results are named; the others gave an inactive call; ! = a repeat was not active. Hits are enriched below; roughly 2.8% of the tested compounds scored in any of these assays.

Cc1ccc2sc(C)[n+](CCCS(=O)(=O)[O-])c2c1	D3 antag inconclusive
Cn1c(CCCCCN)nc2ccccc21	D3 antag -64
CCc1ccc([C@@H]2CC=C(C(=O)O)[C@H](c3ccccc3)N2S(=O)(=O)c2ccc(C)cc2)cc1	D3 antag inconclusive, Giardia killer inconclusive
CCCN1CCc2c(sc(NC(=S)NC(=O)c3ccccc3)c2C#N)C1	D3 ag 38
COc1ccccc1C(=O)NCc1nnnn1-c1ccc(C)c(C)c1	none (no result: D3 antag, Giardia killer, B2AR arrestin)
COc1ccc(CN2CCN(c3ccccc3OC)CC2)cc1OC	D3 antag -77
CCc1nc2c(OCCn3cccc3)cccn2c1N(C=O)Cc1ccc(OC)cc1	none (no result: Giardia killer, B2AR arrestin)
COc1ccccc1N1CCN(CCC(=O)Nc2ccc(F)cc2)CC1	D3 antag -98
OCCCNc1ncnc2sc3c(c12)CCN(Cc1ccccc1)C3	none
N#CC(=C1C=CC(=NO)C(Cl)=C1)c1ccccc1	D3 antag -81.5 (no result: Giardia killer, B2AR arrestin)
C[C@@H](CN1CCC(Cc2ccccc2)CC1)[C@@H](O)c1ccc(O)cc1	none
COC(=O)c1ccc(OC)c(Cn2c(=O)n(-c3ccc(C)cc3)c(=O)c3c2cnn3C)c1	none (no result: D3 antag, Giardia killer, B2AR arrestin)
CCc1ccccc1NC(=O)NC1CC2CCC(C1)N2Cc1cccs1 (stereo unspecified)	D3 antag -54.3
C#CCOCCOCCOCCNc1nc(N2CCN(C(=O)Cn3cc(CCO)nn3)CC2)nc(N2CCN(C(=O)[C@H]([C@@H](C)CC)n3cc(CCCN=C(N)N)nn3)CC2)n1	D3 ag 53, Giardia killer inconclusive (no result: B2AR arrestin)
CCOC(=O)Cn1c(=S)[nH]c2c(oc3ccc(Cl)cc32)c1=O	D3 antag -68
Cc1ccn(CC(=O)N/N=C/c2cc([N+](=O)[O-])ccc2O)n1	D3 antag inconclusive
COc1ccc(NC(=O)CSc2oc(-c3cccs3)nc2S(=O)(=O)c2ccc(Br)cc2)c(OC)c1	none (no result: D3 antag, Giardia killer, B2AR arrestin)
CCOC(=O)/C=C/C(=O)Nc1ccccc1-c1ccccc1NC(=O)/C=C/C(=O)OCC	D3 antag -62
COc1ccc(-c2nc(C(=O)Nc3cccc(C(C)=O)c3)nn2-c2ccccc2Cl)cc1	none (no result: D3 antag, Giardia killer, B2AR arrestin)
COc1ccc(OC)c(-c2cc(C(=O)NC(C)c3ccccc3)no2)c1 (stereo unspecified)	none (no result: D3 antag, Giardia killer, B2AR arrestin)
O=C(c1ccc2c(c1)OCO2)C1CCCN(Cc2cccc(C(F)(F)F)c2)C1 (stereo unspecified)	D3 antag -115
Cc1cc(C)cc(Nc2cc(-c3ccccc3)nc(C)n2)c1	none (no result: D3 antag, Giardia killer, B2AR arrestin)
Cc1ccc2c(c1)sc(C)[n+]2CCCS(=O)(=O)[O-]	D3 antag -85.6
CCCCNc1cc(C)nc(NCc2ccccc2)n1	D3 antag -63
COc1ccc2c(c1)c1nnc(SC(C)C)nc1n2C	none (no result: D3 ag, D3 antag, B2AR arrestin)
O=S(=O)(c1cccc2ccccc12)N1CCN(c2nc(-c3cccs3)nc3ccccc23)CC1	none (no result: D3 ag, D3 antag, B2AR arrestin)
O=C(O)/C=C/C(=O)N1CCN(c2cccc(Cl)c2)CC1	D3 antag -60
CCC(C)NC(=O)c1sc2nc(C)c(C(=O)Nc3ccc(C)cc3C)c(-c3ccccc3Cl)c2c1N (stereo unspecified)	none (no result: D3 antag, Giardia killer, B2AR arrestin)
CC1(C(=O)NCCC(F)(F)F)Cc2c(-c3cccc(C(N)=O)c3)ccnc2O1 (stereo unspecified)	D3 antag -59.3 (no result: Giardia killer, B2AR arrestin)
COC(=O)C(NS(=O)(=O)CCl)C(C)C (stereo unspecified)	none (no result: D3 ag, D3 antag, B2AR arrestin)
CC#CC(=O)NC1CCCN(C2Cc3ccccc3C2)C1 (stereo unspecified)	none
Cc1ccccc1NC(=O)CCn1nc(-c2ccc(Cl)cc2)c2ccccc2c1=O	none (no result: D3 antag, Giardia killer, B2AR arrestin)
O=C(COC(=O)/C=C/c1ccc(C(F)(F)F)cc1)NC1CC1	D3 antag -64
O=C(CSc1nc2ccccc2[nH]1)c1c[nH]c2ccccc12	D3 antag -56
CCn1nnc2cc(C(=O)Nc3ccc(C)cc3Br)ccc21	none (no result: D3 antag, Giardia killer, B2AR arrestin)
OC[C@@H]1[C@@H](c2ccc(Cl)cc2)C(c2ccc(F)cc2)=NN1c1ccccc1	none
Clc1ccc2c(c1)-n1cc(-c3ccccc3)nc1CO2	none (no result: D3 antag, Giardia killer, B2AR arrestin)
CCCN(CCC)CCOc1cc(C)ccc1C(C)C	D3 antag inconclusive
O=C(O)CC/C(=N\Nc1ccc(S(=O)(=O)N2CCOCC2)cc1[N+](=O)[O-])c1cccs1	D3 antag -62
O=C(NC(=S)Nc1ccc(CN2CCOCC2)cc1)c1ccc([N+](=O)[O-])cc1	D3 antag -50
CCC1C(=O)CC2CCN3C(=O)CCC1C23 (stereo unspecified)	none (no result: D3 ag, D3 antag, B2AR arrestin)
O=S(=O)(c1cnc(Cl)c(Br)c1)N1CCc2ccccc21	D3 antag -53
O=C(NCCCN1CCCC1)c1ccc2c(c1)N(Cc1cccc(Cl)c1)C(=O)c1ccccc1S2=O (stereo unspecified)	none
CS(=O)(=O)c1ccc(S(=O)CC(=O)Oc2ccc(Cl)cc2)c([N+](=O)[O-])c1 (stereo unspecified)	D3 antag -102
CCOc1ccc(CN2CCCC(CO)(Cc3ccc(F)cc3)C2)cc1 (stereo unspecified)	none
COc1cc2oc(=O)cc(CN3CCN(c4ccccc4OC)CC3)c2cc1Cl	D3 antag -50 (no result: Giardia killer, B2AR arrestin)
Cn1cccc1/C=C(/C#N)C(N)=S	D3 antag -63
CC[C@H]1OC(=O)C[C@@H](O)[C@H](C)[C@@H](O[C@@H]2O[C@H](C)[C@@H](O)[C@H](N(C)C)[C@H]2O)[C@@H](CCN2C[C@H](C)C[C@H](C)C2)C[C@@H](C)C(=O)/C=C/C(C)=C/[C@@H]1CO[C@@H]1O[C@H](C)[C@@H](O)[C@@H](OC)[C@H]1OC	none (no result: D3 antag, Giardia killer, B2AR arrestin)
Cn1c(NCC2CCCCC2)nc2cc(-c3ccsc3)sc2c1=O	D3 antag -50.5 (no result: Giardia killer, B2AR arrestin)
CC(=O)NC(c1ccco1)c1cc(Cl)c2ccc(N(C)C)nc2c1O (stereo unspecified)	none (no result: D3 ag, D3 antag, Giardia killer)
CC(NC(=O)CN1CCN(c2cccc(Cl)c2)CC1)c1ccccc1 (stereo unspecified)	D3 antag inconclusive
COc1cc(C(O)C(=O)O)ccc1O (stereo unspecified)	none
OC(CSc1ccccc1)CN1CCN(c2cccc(Cl)c2)CC1 (stereo unspecified)	D3 antag -85 (no result: B2AR arrestin)
CC(=O)Nc1cccc(NC(=O)CSc2nnc(NC(=O)C3CC3)s2)c1	none
COc1cc(NC(=O)c2ccco2)c(OC)cc1NC(=O)CSc1ncc(-c2ccc(F)cc2)[nH]1	D3 ag 31
COc1cc2c(cc1OC)CN(CCC(C)c1ccc(Cl)cc1)CC2 (stereo unspecified)	D3 antag -91 (no result: B2AR arrestin)
CN(C)c1ccc(Nc2cc(Cl)ncn2)cc1	none
O=C(Nc1ccccc1C(=O)O)c1cccc(C(=O)Nc2ccccc2C(=O)O)c1	D3 ag 30
CCN(CCCNC(=O)c1cc(Nc2ccc(OC)cc2OC)nc2ccccc12)c1cccc(C)c1	none (no result: D3 antag, Giardia killer, B2AR arrestin)
Cc1ccc(S(=O)(=O)/N=C2\C=C(NS(=O)(=O)c3ccccc3)C(=O)c3ccccc32)c(C)c1	D3 antag inconclusive (no result: B2AR arrestin)
Cc1ccc(N(C(=O)c2nsc(Cl)c2Cl)C(C(=O)NC2CCCC2)c2ccc(O)cc2)cc1C (stereo unspecified)	D3 antag -52
COc1ccc(-c2ccc(F)cc2)cc1C1C2C=CCC(C)C2C(=O)N1Cc1ccccc1 (stereo unspecified)	none (no result: D3 ag, D3 antag, B2AR arrestin)
CCOc1ccccc1N1CCN(Cc2cn[nH]c2-c2ccc(F)cc2)CC1	D3 antag -84
O=C(CN1CCN(c2ccccc2F)CC1)c1ccc2cc[nH]c2c1	D3 antag -63

Source: PubChem BioAssay (National Center for Advancing Translational Sciences (NCATS))
